Test results reported in PubChem BioAssay (NCATS).
Inconclusive results are not listed. Unmarked numbers belong to inactive results. Calls of active or inactive are those of the source. The call rests on the fitted dose curve; in most records, active means well fitted cell-killing curve with a large enough effect; inconclusive means small, poorly fitted or top-dose-only effect; inactive means flat fitted curve, though single readings scatter.
Potency means the concentration at half of the fitted maximal effect.

Test: qHTS of pediatric cancer cell lines to identify multiple opportunities for drug repurposing: Primary screen for U-2 OS cells (AID 1347096); further: nearly all actives have a fitted effect of over 50% in size;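 on activity change, negative = cytotoxic: plate controls were DMSO wells for no effect and bortezomib positive control wells for full effect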
Settings: U-2 OS viability, CellTiter-Glo luminescence, 48 h; series mostly up to 46 µM; activity change, negative = cytotoxic: at the top concentration
Outline: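 Cells (500-1,000/well) rested 5 h, then received compounds for 48 h; metabolically active cells were measured by CellTiter-Glo luminescence. Final concentrations spanned up to 46 µM (MIPE, 11-point) or 0.59 nM-46 µM (NPC, 8-point) in primary screens, 11-point in follow-ups.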
For O=C(O)CCCc1c[nH]c2ccccc12, the “activity change, negative = cytotoxic” value was -0.159%. With CN(C)CCCN=c1c2ccccc2n(C)c2[nH]c(=O)n(C)c(=O)c12 the “activity change, negative = cytotoxic” value was 9.38%. With COC(=O)Nc1nc2ccc(C(=O)c3ccc(F)cc3)cc2[nH]1 the “activity change, negative = cytotoxic” value was -18.7%. With CC(=O)SC[C@@H](C)C(=O)N1CCC[C@H]1C(=O)N[C@@H](Cc1ccccc1)C(=O)O the “activity change, negative = cytotoxic” value was 9.71%. In the case of CCC[C@H](NC(=O)C(C#N)=Cc1cccc(Br)n1)c1ccccc1, the “activity change, negative = cytotoxic” value is reported as 11.1%. For Cc1ccc(C(N)=O)cc1Nc1nccc(-c2cn(C(C)C)c3cnccc23)n1, the “activity change, negative = cytotoxic” value was -24.4%. With Cc1cc(Nc2cc(CN3CCOCC3)c3nc(C)c(Cc4ccc(Cl)cc4F)n3n2)n[nH]1 the “activity change, negative = cytotoxic” value was 15%. In the case of CC=CC1=C(C(=O)O)N2C(=O)[C@H](NC(=O)[C@H](N)c3ccc(O)cc3)[C@@H]2SC1, the “activity change, negative = cytotoxic” value is reported as 13.7%. For COC(=O)[C@]12CCC(C)(C)C[C@@H]1[C@@H]1C(=O)C=C3[C@@]4(C)C=C(C#N)C(=O)C(C)(C)[C@@H]4CC[C@@]3(C)[C@]1(C)CC2, the Potency was 0.935 µM (active). With CNc1nccc(-c2cccnc2Oc2cc(C(=O)Nc3cccc(C(F)(F)F)c3)ccc2C)n1 the Potency was 11.8 µM (active). For O=C(c1ccc(Nc2nccc(-c3cc4ccccc4s3)n2)cc1)N1CCC(N2CCCC2)CC1, the Potency was 23.5 µM (active). For O=C(O)c1ccc2c(c1)nc(Nc1cccc(Cl)c1)c1ccncc12, the Potency was 18.7 µM (active). In the case of CC(C)C[C@H](NC(=O)CNC(=O)c1cc(Cl)ccc1Cl)B(O)O, the Potency is reported as 0.743 µM (active). For COc1cc2c(cc1-c1c(C)noc1C)ncc1[nH]c(=O)n([C@H](C)c3ccccn3)c12, the Potency was 18.7 µM (active).
